# Measurements from PubChem BioAssay (NCATS).
# Results filed as inconclusive are left out. Entries that show only a call come without a potency. Active and inactive are the calls of the source. Calls come from the whole dose curve; as a rule, active = well fitted inhibition curve with a large enough effect; inconclusive = small, poorly fitted or top-dose-only effect; inactive = flat fitted curve, though single readings scatter.
# Test system: CP265
# Assay: qHTS profiling for inhibitors of Plasmodium falciparum proliferation (AID 504749); note: nearly all actives have a fitted effect of over 60% in size
# Settings: P. falciparum in erythrocytes, SYBR Green DNA, 72 h; series mostly up to 28.7 µM
# Method in brief: (§1)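 Infected RBCs, 0.3% parasitemia/2.5% Hct final; cpd 72 h, 37 C, 5% CO2; lysis buffer with saponin/triton/SYBR Green I, o/n RT dark; FI 485/535; norm. to artemisinin (0.29 uM) and DMSO.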
row,Compound,Potency
1,NC(=O)NNc1ccccc1,inactive
2,O=C(O)[C@@H]1CSCN1,inactive
3,COc1ccc2c(c1)C(=O)N(CCc1ccc(S(=O)(=O)NC(=O)NC3CCCCC3)cc1)C(=O)C2(C)C,inactive
4,CCCc1c(OCCCCc2nn[nH]n2)ccc(C(C)=O)c1O,inactive
5,CCn1cc(C(=O)O)c(=O)c2cnc(N3CCNCC3)nc21,inactive
6,O=C(O)COc1nn(Cc2ccccc2)c2ccccc12,inactive
7,O=C1O[C@H]([C@@H](O)CO)C(O)=C1O,inactive
8,O=S(=O)(O)c1cc(I)c(O)c2ncccc12,inactive
9,CC1=C(CC(=O)O)c2cc(F)ccc2/C1=C\c1ccc(S(C)=O)cc1 (stereo not drawn),inactive
10,CCOC(=O)c1ccc(O)cc1,inactive
11,O=C(O)c1ccccn1,inactive
12,Cc1cc(O)cc2c1O[C@](C)(CCC[C@H](C)CCC[C@H](C)CCCC(C)C)CC2,inactive
13,NCC(=O)CCC(=O)O,inactive
14,CC(C)(C)C(=O)NCCCC(=O)O,inactive
15,COc1cc2[nH]c(=O)[nH]c(=O)c2cc1OC,inactive
16,CCC(=O)Nc1ccc(O)cc1,inactive

row,Compound,Potency
1,COc1ccc(Cl)cc1C(=O)NCCc1ccc(S(=O)(=O)NC(=O)NC2CCCCC2)cc1,inactive
2,O=C1NC(=O)[C@@]2(CCOc3ccc(F)cc32)N1,inactive
3,O=Cc1ccccc1C=O,inactive
4,CC(O)CN(CCN(CC(C)O)CC(C)O)CC(C)O (stereo not drawn),inactive
5,Cc1ccc(C(C)C)cc2c(C)ccc1-2,inactive
6,Nc1nc2c(ncn2CCC(CO)CO)c(=O)[nH]1,inactive
7,NCCNCCNCCN,inactive
8,CC1(C)OC(=O)NC1=O,inactive
9,O=C1c2c(O)cccc2Cc2cccc(O)c21,inactive
10,CCCOC(=O)c1ccccc1,inactive
11,CC12CCC(CC1)C(C)(C)O2,inactive
12,CC(=O)Nc1ccc(/C=N/NC(N)=S)cc1,inactive
13,CC(C)(C)NCC(O)COc1ccc(NC(=O)NC2CCCCC2)cc1 (stereo not drawn),inactive
14,O=C1OC(OC(=O)c2cccnc2Nc2cccc(C(F)(F)F)c2)c2ccccc21 (stereo not drawn),inactive
15,O=C1NS(=O)(=O)c2ccccc21,inactive

# Test system: CP266
# Assay: as above
# Settings: P. falciparum in erythrocytes, SYBR Green DNA, 72 h; series mostly up to 28.7 µM
# Method in brief: as §1
row,Compound,Potency
1,NC(=O)NNc1ccccc1,inactive
2,COc1ccc2c(c1)C(=O)N(CCc1ccc(S(=O)(=O)NC(=O)NC3CCCCC3)cc1)C(=O)C2(C)C,inactive
3,CCCc1c(OCCCCc2nn[nH]n2)ccc(C(C)=O)c1O,inactive
4,CCn1cc(C(=O)O)c(=O)c2cnc(N3CCNCC3)nc21,inactive
5,O=C(O)COc1nn(Cc2ccccc2)c2ccccc12,inactive
6,O=C1O[C@H]([C@@H](O)CO)C(O)=C1O,inactive
7,O=S(=O)(O)c1cc(I)c(O)c2ncccc12,inactive
8,CCOC(=O)c1ccc(O)cc1,inactive
9,O=C(O)c1ccccn1,inactive
10,Cc1cc(O)cc2c1O[C@](C)(CCC[C@H](C)CCC[C@H](C)CCCC(C)C)CC2,inactive
11,NCC(=O)CCC(=O)O,inactive
12,CC(C)(C)C(=O)NCCCC(=O)O,inactive
13,COc1cc2[nH]c(=O)[nH]c(=O)c2cc1OC,inactive
14,CCC(=O)Nc1ccc(O)cc1,inactive
15,COc1ccc(Cl)cc1C(=O)NCCc1ccc(S(=O)(=O)NC(=O)NC2CCCCC2)cc1,inactive
16,O=Cc1ccccc1C=O,inactive
17,Cc1ccc(C(C)C)cc2c(C)ccc1-2,inactive
18,NCCNCCNCCN,inactive
19,CC1(C)OC(=O)NC1=O,inactive
20,CCCCN(CCCC)CCCOC(=O)c1ccc(N)cc1,inactive
21,O=C1c2c(O)cccc2Cc2cccc(O)c21,inactive
22,CCCOC(=O)c1ccccc1,inactive
23,CC12CCC(CC1)C(C)(C)O2,inactive
24,CC(=O)Nc1ccc(/C=N/NC(N)=S)cc1,inactive
25,CC(C)(C)NCC(O)COc1ccc(NC(=O)NC2CCCCC2)cc1 (stereo not drawn),inactive
26,O=C1OC(OC(=O)c2cccnc2Nc2cccc(C(F)(F)F)c2)c2ccccc21 (stereo not drawn),inactive
27,O=C1NS(=O)(=O)c2ccccc21,inactive
